Test results: PubChem BioAssay (NCATS)
Inconclusive results are not listed. Activity calls are given as the source filed them. The call rests on the fitted dose curve; in most records, active means well fitted curve in the direction sought with a large enough effect; inconclusive means small, poorly fitted or top-dose-only effect, or another doubt; inactive means no such curve, though single readings can be large; an effect the other way counts as inactive or inconclusive.

What was measured:
[1] = target: Glutathione peroxidase 1 (Homo sapiens) (UniProt P07203); experiment: Primary qHTS Assay for Inhibitors of Recombinant Selenoprotein Glutathione Peroxidase 1 (GPX1) (AID 1845191); further: nearly all actives have a fitted effect of over 65% in size; further: potency means the concentration at half of the fitted maximal effect
Glutathione peroxidase 1 (Homo sapiens), sequence (P07203 whole entry, looked up): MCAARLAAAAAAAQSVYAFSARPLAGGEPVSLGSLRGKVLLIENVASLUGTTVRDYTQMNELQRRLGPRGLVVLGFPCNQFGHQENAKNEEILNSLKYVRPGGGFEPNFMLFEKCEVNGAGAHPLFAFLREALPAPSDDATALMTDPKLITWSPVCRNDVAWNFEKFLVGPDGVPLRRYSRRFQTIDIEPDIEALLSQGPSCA
How it was run: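 10 nM GPX1 + cpd, 30 min RT; start w/ 1 mM GSH, 0.5 mM cumene hydroperoxide, 0.5 mM NADPH, 100 nM GR, 0.01% BSA; buffer 50 mM Tris-HCl pH 7.5, 2 mM EDTA, 150 mM NaCl; Fl 340/450, 0 & 15 min.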

[2] = target: Phospholipid hydroperoxide glutathione peroxidase GPX4 (Homo sapiens) (UniProt P36969); experiment: Primary qHTS Assay for Inhibitors of Recombinant Selenoprotein Glutathione Peroxidase 4 (GPX4) (AID 1845192); further: series mostly up to about 50 µM; nearly all actives have a fitted effect of over 65% in size
Phospholipid hydroperoxide glutathione peroxidase GPX4 (Homo sapiens), sequence (P36969 whole entry, looked up): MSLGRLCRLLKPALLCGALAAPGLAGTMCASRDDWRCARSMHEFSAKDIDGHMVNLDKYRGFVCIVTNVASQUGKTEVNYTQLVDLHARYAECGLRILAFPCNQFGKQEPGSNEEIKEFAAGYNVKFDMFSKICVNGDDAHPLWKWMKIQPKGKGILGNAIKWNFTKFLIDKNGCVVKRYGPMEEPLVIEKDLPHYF
How it was run: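 NADPH consumption, followed by fluorescence at 340/450 nm between 0 and 15 min, reports GPX4 activity via coupled glutathione reductase (100 nM). Enzyme 200 nM was pre-exposed to compound 30 min; 0.5 mM cumene hydroperoxide and 1 mM GSH served as substrates.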

[3] = system: Nanoluciferase (engineered Oplophorus gracilirostris luciferase); experiment: Primary Nanoluciferase (NLuc) qHTS assay for identification of artifact compounds. (AID 1845222); further: series mostly up to about 54 µM
How it was run: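 Compounds are pinned into diluted (1:55) conditioned medium of NLuc-expressing S16 cells and held 15 min at room temperature protected from light. Nano-Glo substrate follows, and luminescence is read 5 min later.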

[4] = target: Luciferin 4-monooxygenase (Photinus pyralis) (UniProt P08659); experiment: Primary firefly luciferase (FLuc) qHTS assay for identification of artifact compounds. (AID 1845220); further: nearly all actives have a fitted effect of over 60% in size; further: potency means the concentration at half of the fitted maximal effect
How it was run: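 Cell-free, 1536-well qHTS. Buffer pH 7.6 with 0.01% Tween-20 and 0.05% BSA; 10 uM D-luciferin, 10 uM ATP; 10 nM P. pyralis luciferase; luminescence after 5 min.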

[5] = Primary fluorescence-based thiol-reactive (MSTI) qHTS assay for identification of artifact compounds. (AID 1845221); further: nearly all actives have a fitted effect of over 65% in size; further: potency means the concentration at half of the fitted maximal effect
How it was run: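 Compounds were incubated 1 h at room temperature in the dark with the MSTI probe (4 uM) in PBS pH 7.4, 2% DMSO. Signals were normalized between Acetyl-MSTI and MSTI.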

[6] = Primary redox qHTS assay for identification of artifact compounds. (AID 1845223)
How it was run: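 Amplex Red (25 uM) and HRP (250 mU/mL) in HBSS, with compounds for 15 min, then 250 uM DTT for 30 min, room temperature, dark. Fluorescence 525/598 nm read; normalized to DMSO and 10 uM DA3003; Hill fit.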

Measured: Potency

Cc1cc(C(C)Nc2ccccc2C(=O)O)c2nc(N3CCOCC3)cc(=O)n2c1 (configuration not stated)
inactive: [1] | [2] | [3]

CCC(C)CNCC(=O)N1CCC2SC=CC2C1COc1cccc(C)c1 (configuration not stated)
inactive: [1] | [4] | [5] | [3]

Cc1cc(C)c(S(=O)(=O)n2cc(C)cc2C)c(C)c1
inactive: [1] | [2] | [3] | [6]

N#Cc1cccc(C(=O)Nc2cc(-c3ccccc3)nn2-c2ccccc2)c1
not listed: [2]
inactive: all other assays above

CC(C)NC(=O)COc1cccc(-c2nc(Nc3ccc4[nH]ncc4c3)c3ccccc3n2)c1
not listed: [2]
inactive: all other assays above

Cc1ccc(C)c(NC(=O)[C@@H]2CCCN2S(=O)(=O)c2cccc3cccnc23)c1
not listed: [2]
inactive: all other assays above

CS(=O)(=O)c1ccc(Oc2cc(F)cc(C#N)c2)c2c1[C@H](O)C(F)(F)C2
inactive: [2]

Cc1cc(-c2cc(OC(=O)c3ccccc3)ccc2Cl)cc2nnc(Nc3ccc(OCCN4CCCC4)cc3)nc12
inactive: [1] | [4] | [3] | [6]

CCCCC1CCN(CCCN2C(=O)CCc3ccccc32)CC1
inactive: [1] | [5] | [3] | [6]

COc1ccc(-c2c(C)nn3c(NCCN4CCOCC4)cc(C)nc23)cc1OC
inactive: [1] | [4] | [3]

O=C(NCC(=O)N1CCCC1)Nc1ccc2cnccc2c1
not listed: [2]
inactive: all other assays above

COc1ccc(N2CCN(C(=O)c3cc4c(s3)-c3ccccc3S(=O)(=O)C4)CC2)cc1
inactive: [1] | [4] | [3] | [6]

O=C(Nc1ccc2[nH]c(=O)oc2c1)C(=O)N1CCC(Cc2ccc(F)cc2)CC1
not listed: [2]
inactive: all other assays above

CCOc1cc(C(C)(C)C)ccc1C1=NC(C)(c2ccc(Cl)cc2)C(C)(c2ccc(Cl)cc2)N1C(=O)N1CCN(CCCS(C)(=O)=O)CC1 (configuration not stated)
not listed: [2]
inactive: all other assays above

Cc1c(C(=O)NCc2cccnc2)nn(-c2ccc(Cl)cc2Cl)c1-c1ccc(Cl)cc1
inactive: [1] | [4] | [3] | [6]

CC(C)S(=O)(=O)c1ccc2nccc(Nc3ccc4scnc4c3)c2c1
not listed: [2]
inactive: all other assays above

COC1C(OC(=O)/C=C/C=C/C=C/C=C/C(=O)O)CCC2(CO2)C1C1(C)OC1CC=C(C)C (configuration not stated)
inactive: [1] | [4] | [3] | [6]

CC[C@H](C)/C=C(C)/C=C/C1=CC2=CC(=O)[C@]3(C)OC(=O)[C@@H](C(C)=O)[C@@H]3C2=CO1
inactive: [1] | [4] | [3] | [6]

COc1ccc(C#Cc2ccc(C(=O)N3CCC[C@@H](O)C3)c(F)c2)cc1
inactive: [1] | [5] | [3] | [6]

CC(=O)O[C@]1(C(C)=O)CC[C@H]2[C@@H]3CCC4=CC(=O)CCC4=C3[C@@H](c3ccc(N(C)C)cc3)C[C@@]21C
inactive: [1] | [4] | [3] | [6]

C/C(=C\Cc1c(O)c(Cl)c(C)c(C=O)c1O)CC/C=C(\C)[C@H]1CC(=O)C(C)(C)O1
inactive: [1] | [4] | [3]

C/C=C(\C)C(=O)O[C@H]1C=CC(=O)O[C@H]1/C=C/[C@@H](O)[C@H](C)O
not listed: [2]
inactive: all other assays above

COc1ccc2cc3c(NC(=O)c4ccco4)nn(C)c3nc2c1
inactive: [1] | [4] | [5] | [6]

Cc1cccc(-c2[nH]ncc2-c2ccc(F)c(-c3cnn(CCO)c3)c2)n1
not listed: [2]
inactive: all other assays above

C#CC(=O)N(c1ccc(OC)cc1OC)C(C(=O)NCC(=O)OCC)c1cccs1 (configuration not stated)
not listed: [2]
inactive: all other assays above

O=C1Nc2nc(-c3c(O)cccc3OCC3CC3)cc([C@@H]3CCCNC3)c2CO1
not listed: [2]
inactive: all other assays above

CC/C(C)=C/C(=O)OC1C(OC2(C)CCC3C(C4C(C)CCC42)C3(C)C)OC(C)C(O)C1O (configuration not stated)
inactive: [1] | [4] | [3] | [6]

C/C=C/C=C/c1cc2c(C=O)c(O)c(CC=C(C)C)cc2o1
inactive: [1] | [3] | [6]
active: [5] 21.2 µM

CCOC(=O)COc1ccc2c(=O)cc(-c3ccccc3)oc2c1
inactive: [2]

S=C(c1ccc(-c2ccc(Cl)c(Cl)c2)o1)N1CCCCC1
active: [1] 25.5 µM | [4] 1.69 µM
inactive: [3] | [6]
